Only some compounds are listed: those with a hit (about 2.3% of all), similar ones and a draw of the others.
Giardia killer: Giardia lamblia killing | Giardia lamblia trophozoite viability | activity change, % at 7.66 µM, hits read low | actives 0.15% (n = 340,000) | AID 540267; in the data active = activity change below about -80%; inconclusive = between about -30% and that limit;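 also: parasites exposed to compound for two days anaerobically before the ATP read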
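Giardia trophozoites, 100 cells per well, were exposed to compounds for 48 hrs at 37 deg C under anaerobic conditions; viability was then read as ATP content by bioluminescence after 15-30 min at room temperature.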
Nrf2 block: inhibitors of Nrf2 signaling | A549 ARE-Fluc reporter, luciferase luminescence, 18-24 h | Potency, µM (doses to about 46 µM), actives largely listed as inhibitors | actives 2.1% (n = 360,000) | AID 504444; also: nearly all actives have a fitted effect of over 60% in size
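Cells were seeded and rested 2 h, then exposed to compounds for 18-24 h. CellTiter-Fluor was read first as a viability measure. BugLite was added 15 min before the final luminescent read of ARE-luciferase activity in A549 cells.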
Nrf2 ARE act: activators of Nrf2 (ARE) signaling; Potency, µM (top dose mostly 46.1 µM), most hits filed as activators; AREc32 ARE-luciferase reporter (MCF7-derived line), luminescence, 24 h; actives 0.31% (n = 410,000); also: nearly all actives have a fitted effect of over 65% in size
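AREc32 cells carrying an ARE-driven firefly luciferase, 1000 cells/well in OPTI-MEM with 5% FBS, dosed after overnight attachment and incubated 24 hr at 37 deg C. Steady-Glo luminescence read after 30 min at RT.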
IDH1 R132H inh: human IDH1 R132H inhibition. O75874. IDH1-R132H enzyme, NADPH consumption, diaphorase/resazurin fluorescence. Potency, µM (top dose mostly 76.6 µM), actives largely listed as inhibitors. actives 0.093% (n = 390,000). AID 602179; also: nearly all actives have a fitted effect of over 65% in size
Target sequence (O75874 whole entry R132H, stated change not applied): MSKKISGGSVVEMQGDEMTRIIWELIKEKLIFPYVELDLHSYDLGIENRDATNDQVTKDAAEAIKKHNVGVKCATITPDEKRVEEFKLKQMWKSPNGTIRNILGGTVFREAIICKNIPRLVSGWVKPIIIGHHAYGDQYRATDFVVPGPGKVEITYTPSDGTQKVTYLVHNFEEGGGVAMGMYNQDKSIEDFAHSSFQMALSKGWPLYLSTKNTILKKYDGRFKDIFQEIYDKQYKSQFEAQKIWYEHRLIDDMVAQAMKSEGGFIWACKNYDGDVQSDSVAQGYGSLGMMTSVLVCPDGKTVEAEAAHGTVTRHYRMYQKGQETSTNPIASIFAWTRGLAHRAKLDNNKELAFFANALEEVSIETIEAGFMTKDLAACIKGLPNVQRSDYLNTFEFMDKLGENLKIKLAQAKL
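IDH1-R132H (0.5 ug/mL) preincubated 30 min with compound, then NADPH (0.016 mM) and alpha-KG (2 mM) added; 80 min at RT, pH 7.5. Remaining NADPH coupled via diaphorase/resazurin to fluorescence (540/590 nm); concentration-response curves normalized to no-enzyme control.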
Apoferritin bind: binds horse apoferritin like a general anesthetic; actives 0.074% (n = 350,000); Potency, µM (highest dose often 77.5 µM), most hits filed as inhibitors; AID 485281; apoferritin/1-aminoanthracene competitive binding, fluorescence; also: nearly all actives have a fitted effect of over 20% in size
Target sequence (P02791 2-175 limits assumed): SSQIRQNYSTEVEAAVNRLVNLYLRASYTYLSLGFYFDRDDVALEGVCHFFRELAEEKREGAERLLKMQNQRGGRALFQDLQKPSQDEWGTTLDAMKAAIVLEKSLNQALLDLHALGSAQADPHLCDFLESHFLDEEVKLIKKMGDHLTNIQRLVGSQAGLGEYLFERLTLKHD
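Steps: apoferritin (10 uM) was premixed with half-saturated 1-AMA in PBS, compounds were pin-transferred, plates stood 10 min at room temperature, fluorescence was read at 380/535 nm, and curves were fitted with a Hill equation.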
A549 viability: A549 cytotoxicity, counter-screen for Nrf2 inhibitors. A549 ARE-Fluc cells, CellTiter-Fluor viability, 18-24 h. AID 504648. actives 0.16% (n = 390,000). Potency, µM (series often up to 46 µM), usual class: inhibitors
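Cytotoxicity counterscreen: CellTiter-Fluor fluorescence was measured in A549 ARE_Fluc cells after 18-24 h of compound exposure in a concentration series. The subsequent BugLite luminescent read reports ARE-luciferase activity.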
Each line names hits and unclear results; the compound was inactive in the other large screens. Unless noted, calls follow the shape of the dose curve; as a rule, active = well fitted curve in the direction sought with a large enough effect; inconclusive = small, poorly fitted or top-dose-only effect, or another doubt; inactive = no such curve, though single readings can be large; an effect the other way counts as inactive or inconclusive.

COC(=O)c1sc(NC(=S)NC(=O)c2cccc(Br)c2)nc1C	Nrf2 ARE act 16µM
O=C(Nc1nc(-c2cccs2)cs1)C1=COCCO1	Nrf2 block inconclusive, Nrf2 ARE act inconclusive
CCC(=O)C1=C(O)C(c2cccc(Oc3ccccc3)c2)CCC1=O (configuration not stated)	Nrf2 block 14.6µM, A549 viability inconclusive
Cc1ccc([C@@H]2CC=C(C(=O)O)[C@H](c3ccc(C(C)(C)C)cc3)N2S(=O)(=O)c2ccc(C)cc2)cc1	Nrf2 block 18.4µM (no result: Apoferritin bind)
COC(=O)C(NC(=O)c1ccccc1Cl)(Nc1ncc(S(=O)(=O)c2ccc([N+](=O)[O-])cc2)s1)C(F)(F)F (configuration not stated)	Nrf2 block 20.6µM, Apoferritin bind inconclusive
COCC(=O)N(CCc1ccc(OC)c(OC)c1)Cc1cc2cc(C)ccc2nc1Cl	Nrf2 block 16µM
O=C(CCS(=O)(=O)c1ccc(Br)s1)Nc1cc(C(F)(F)F)cc(C(F)(F)F)c1	Nrf2 block 23µM, A549 viability inconclusive (no result: Giardia killer)
COC(=O)COc1ccc(-c2nccc(-c3ccccn3)n2)cc1	Nrf2 block 7.3µM
COC(=O)CSc1nnc(-c2sc3ccccc3c2Cl)o1	Nrf2 block 16.4µM
COc1cccc(N2CCN(C(=O)C3CCCN(S(=O)(=O)c4cccc5nsnc45)C3)CC2)c1 (configuration not stated)	Nrf2 block 16µM (no result: Giardia killer)
CCC(=O)Nc1ccc(N2CCN(C(=O)c3ccccc3C)CC2)cc1	none
O=C(Nc1nc(-c2cccs2)cs1)c1ccco1	Nrf2 block inconclusive, Nrf2 ARE act 13µM
O=S(=O)(Nc1ccc2c(c1)nc1n2CCN(Cc2ccccc2)C1)c1ccc(Cl)cc1	Nrf2 block 13µM, A549 viability inconclusive
Cc1c(C(C)C)c(=O)n(-c2ccc(S(=O)(=O)N3CCOCC3)cc2)n1C	Nrf2 block inconclusive
Cc1ccc(C)c(NC(=O)Cn2c(=O)n(CC(=O)NCCc3ccccc3)c(=O)c3ccccc32)c1	none (no result: Giardia killer)
O=C(N1CCCC1)C12CC3CC(CC(C3)C1)C2	none
COc1ccc(C2=N[C@@H](C(C)C)CO2)cc1	none (no result: Giardia killer, Nrf2 block, Nrf2 ARE act, IDH1 R132H inh, A549 viability)
O=C(COCc1cc(-c2cccs2)on1)NCc1ccc(F)cc1	none (no result: Giardia killer)
Cc1cc(O)c2c(-c3ccccc3)cc(=O)oc2c1	none
COc1ccc(-c2noc(N3CCC(C(=O)NC(C)c4ccccc4)CC3)n2)cc1 (configuration not stated)	Nrf2 block 23.1µM
FC(F)(F)c1cc(C(F)(F)F)c2ccc(N3CCN(c4ccc(Cl)cc4)CC3)nc2n1	none
CCOC(=O)C1=CCC2c3c(c4ccccc4n3C)C(=O)C1N2C(=O)OC(C)(C)C (configuration not stated)	Nrf2 block 15µM, A549 viability inconclusive (no result: Apoferritin bind)
O=C(Nc1ccn(Cc2c(F)c(F)cc(F)c2F)n1)c1ccc(COc2ccc(Cl)cc2Cl)o1	none (no result: Nrf2 block)
CC(C)CC(=O)Nc1ncc([N+](=O)[O-])s1	Giardia killer -93
Cc1ccc(CN(C(=O)COc2ccc(F)cc2)C2CCS(=O)(=O)C2)o1 (configuration not stated)	none (no result: Giardia killer, IDH1 R132H inh)
COc1ccc2c(c1)c1c(c(=O)n(-c3ccccc3C)c(=O)n1CC(N)=O)n2C	none (no result: Giardia killer)
COc1ccc(-n2ccn(CC(=O)NCCc3ccccc3)c(=O)c2=O)cc1OC	none (no result: Giardia killer)
Nc1nc(-c2ccc(Br)cc2)cs1	none
CCn1nc(C)c(CNC(=O)c2cc(COc3ccc(C)nc3)on2)c1C	Nrf2 block 23µM
CC(=O)c1ccc(S(=O)(=O)N2CCN(C(=O)c3ccc(-n4nc(C)c(Cl)c4C)cc3)CC2)cc1	Nrf2 block 25.9µM (no result: Apoferritin bind)
COc1cccc(C(=O)Nc2cc(Cl)c(O)c(Cl)c2)c1	Nrf2 ARE act 4µM
COc1cc(NC(=O)CN2C(=O)NC(c3ccccc3)(c3ccccc3)C2=O)c(C)cc1[N+](=O)[O-]	Nrf2 block 29.1µM
O=C1C=C(Nc2ccccc2)c2ccccc2C1=O	Nrf2 block 21µM, A549 viability inconclusive
COc1ccc(OCC(=O)Nc2cc(-c3ccccc3F)nn2-c2ccccc2)cc1	none (no result: Giardia killer, Nrf2 block)
Cc1ccc(S(=O)(=O)N2CCN(C(=O)CSC(=S)N3CCCC3)CC2)c(C)c1	Nrf2 block inconclusive (no result: Apoferritin bind)
O=C(Nc1cnc2sccn2c1=O)c1ccccc1Cl	Nrf2 ARE act 11µM
CCOc1ccc(NC(=O)c2c(NC(=O)c3ccncc3)sc3c2CCC(C(C)(C)C)C3)cc1 (configuration not stated)	none (no result: Giardia killer)
O=C1CCCCCCC1Sc1ccccc1[N+](=O)[O-] (configuration not stated)	Apoferritin bind 7.9µM
O=C1C(=O)c2c(ccc3ccccc23)-c2ccccc21	none (no result: Apoferritin bind)
O=C(Nc1nc2cc3c(cc2s1)OCCO3)C1=COCCO1	Giardia killer -86, Nrf2 block inconclusive
CC(/C=N/NC(=O)c1n[nH]c2c1CCC2)=C\c1ccccc1	Apoferritin bind inconclusive, A549 viability inconclusive
Cc1occc1C(=O)N/N=C/C(Br)=C/c1ccccc1	Nrf2 block inconclusive, Nrf2 ARE act 15.8µM
Cn1c(CSCc2ccc(F)cc2)nnc1SCC(=O)Nc1nccs1	Nrf2 block 18µM, A549 viability inconclusive
Cc1cccc(OCC(=O)Nc2ccc(-c3nc4ccccc4o3)cc2)c1C	Nrf2 block 21µM (no result: Giardia killer, IDH1 R132H inh)
O=C(CN1CCN(c2ccccn2)CC1)Nc1cccc(S(=O)(=O)N2CCCC2)c1	Nrf2 block 11.6µM
COc1cc(-c2nnc3sc(C4CCCCC4)nn23)cc(OC)c1OC	Nrf2 block 13µM
COc1cc(/C=N/NC(=O)c2ccc(-c3ccccc3)cc2)cc(OC)c1OC	Nrf2 block inconclusive
Cc1cccc(-c2nc(CSCC(=O)N3CCN(c4ccccn4)CC3)c(C)o2)c1	Nrf2 block 21µM
CC(C)(C)C(=O)OCCNc1nc(-c2cccs2)nc2ccccc12	none (no result: Nrf2 ARE act, IDH1 R132H inh, Apoferritin bind)
Cc1ccc2c(Cl)cc(Cl)c(OCC(=O)Nc3cc(S(=O)(=O)N(C)C)ccc3C)c2n1	Nrf2 block 15µM

From PubChem
